Compound activity (PubChem BioAssay)
Wee1 stabilizer – Wee1 degradation inhibitors, primary screen, cell-based, HeLa, Wee1K328M-luciferase, luminescence; Wee1-like protein kinase (Homo sapiens), P30291; HeLa Luc-Wee1K328M stability; 100% = proteasome inhibitor MG132 effect; reporter increase, % at 5 µM; actives 1.2% (n = 220,000); AID 1321, 2008;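 active = activation above the mean of all tested compounds plus 3 SD, set per screening run, cut at about 8.8% in these data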;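 note: cells exposed to compound for 20 h before luminescence read; 0% = DMSO alone and 100% = MG132 at 30 µM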
Target sequence (P30291 whole entry K328M): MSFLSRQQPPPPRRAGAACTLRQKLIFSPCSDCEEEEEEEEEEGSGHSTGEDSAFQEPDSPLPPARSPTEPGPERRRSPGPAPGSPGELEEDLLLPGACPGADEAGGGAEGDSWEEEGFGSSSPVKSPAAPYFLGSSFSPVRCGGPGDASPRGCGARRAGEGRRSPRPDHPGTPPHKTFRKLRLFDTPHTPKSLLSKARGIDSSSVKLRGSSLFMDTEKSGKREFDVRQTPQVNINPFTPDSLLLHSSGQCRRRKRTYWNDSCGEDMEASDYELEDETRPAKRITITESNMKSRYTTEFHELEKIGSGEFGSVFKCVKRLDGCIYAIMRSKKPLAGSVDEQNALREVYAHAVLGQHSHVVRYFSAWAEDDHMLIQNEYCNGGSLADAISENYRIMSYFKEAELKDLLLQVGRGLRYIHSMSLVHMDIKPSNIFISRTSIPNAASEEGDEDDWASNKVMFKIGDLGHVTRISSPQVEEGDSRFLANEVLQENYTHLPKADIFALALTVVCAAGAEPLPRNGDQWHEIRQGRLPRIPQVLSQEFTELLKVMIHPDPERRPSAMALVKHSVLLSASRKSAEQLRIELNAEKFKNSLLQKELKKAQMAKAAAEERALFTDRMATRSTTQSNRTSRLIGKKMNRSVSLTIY
HIF activator – HIF pathway transcriptional activators, primary screen, cell-based, U2OS HRE-luciferase, luminescence; U2OS HRE-luciferase reporter; normalized: DMSO 0%, desferrioxamine 100%; actives 0.32% (n = 300,000); activation, % at 7.5 µM (by protocol);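 active = mean activation of at least 10% of the iron chelator positive control signal, with at least half of replicates also reaching 10%; inconclusive = mean and replicate majority disagree about reaching 10%; inactive = mean and most replicates under 10%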
KLF5 inhibitor – KLF5 expression inhibitors, primary screen, DLD-1 cells, luminescence | DLD-1 KLF5 promoter-luciferase reporter | inhibition, % at 5 µM | actives 0.23% (n = 290,000) | AID 1700, 2009;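 active = inhibition above a per-plate limit of that plate's mean compound inhibition plus 3 SD, cut at about 60% in these data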;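 note: 0% = DMSO wells and 100% = LY294002 at 200 µM; higher means less KLF5 promoter-driven luciferase light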
aSyn UTR inh – MLPCN primary screen, SNCA 5' untranslated region; inhibition, % (tested at 7.5 µM); actives 0.82% (n = 300,000); alpha-synuclein 5'UTR reporter, inhibitor activity; in the data active = inhibition above about 60%; inconclusive = no clear call, values can overlap the other calls;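 note: H4 neuroglioblastoma cells stably carrying SNCA 5'UTR luciferase fusion; 0% = DMSO wells and 100% = positive control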
Platelet DG rel – inhibitors of platelet dense granule secretion, primary screen, cell-based, MLPCN, human platelets; inhibition, %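 (compounds screened at 7.5 µM in platelet-rich plasma)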; human platelet-rich plasma, SFLLRN dense granule ATP release, luminescence; actives 0.22% (n = 300,000);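 active = mean replicate score, as percent of positive control, at or above 50; inconclusive = mean below 50 but at least one replicate at or above 50; inactive = mean and every replicate below 50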
Numbers without * were called inactive. Compounds with a hit are over-represented: about 2.1% of the library has one in this group of screens.

COc1ccc(NC(=O)C2CC(=O)NC(Nc3cccc(C)c3)=N2)cc1 (centres undefined) was read as Wee1 stabilizer 1, HIF activator -1, KLF5 inhibitor -16, aSyn UTR inh 10 and Platelet DG rel -13.
For CN1CCN(c2ccccc2NC(=O)c2ccc(F)cc2)CC1 the results were Wee1 stabilizer -4, KLF5 inhibitor -3, aSyn UTR inh -3 and Platelet DG rel -1.
`O=C1CSC(c2cn(-c3ccccc3)nc2-c2ccc3c(c2)OCCO3)N1CCN1CCOCC1` (centres undefined) gave Wee1 stabilizer -1, HIF activator 0, KLF5 inhibitor -4, aSyn UTR inh 25 and Platelet DG rel 55*.
For CCC(=O)Nc1cc(C(=O)O)ccc1S(=O)(=O)c1ccc(C)cc1 the results were Wee1 stabilizer -2, HIF activator -1, KLF5 inhibitor -21, aSyn UTR inh 7 and Platelet DG rel 16.
Screening CCOC(=O)c1sc(N(Cc2ccccc2)C(=O)COC(=O)c2ccc(O)cc2)nc1C returned Wee1 stabilizer -4, HIF activator 10.0*, KLF5 inhibitor -1, aSyn UTR inh -30 and Platelet DG rel -2.
For O=C(Nc1csc(Cc2c(Cl)cccc2Cl)n1)NN1CCOCC1 the results were HIF activator -1, KLF5 inhibitor -23, aSyn UTR inh -1 and Platelet DG rel 0.
c1ccn2cc(-c3ccc4c(c3)OCCO4)nc2c1 was read as Wee1 stabilizer 3, HIF activator -5, KLF5 inhibitor -23, aSyn UTR inh 98* and Platelet DG rel 42.
`Cc1cc(C2=NNC(=NC3CC3)SC2)c(C)n1-c1ccccc1F` gave Wee1 stabilizer -4, HIF activator -2, KLF5 inhibitor -16, aSyn UTR inh 99* and Platelet DG rel 24.
For CC(=O)N(/C=C1\SC(=S)N(c2ccccc2)C1=O)c1ccccc1 the results were Wee1 stabilizer 10*, HIF activator 1, KLF5 inhibitor -18, aSyn UTR inh -52 and Platelet DG rel 22.
Screening O=C(O)c1ccc(COc2cccc(CO)c2)cc1 returned Wee1 stabilizer -2, HIF activator 0, KLF5 inhibitor -14, aSyn UTR inh -20 and Platelet DG rel 75*.
Screening Nc1[nH]n2c(=O)cc(-c3ccccc3)nc2c1N=Nc1ccc(S(N)(=O)=O)cc1 returned Wee1 stabilizer 2, HIF activator 0, KLF5 inhibitor -36, aSyn UTR inh 11 and Platelet DG rel 2.
`O=c1oc2ccccc2cc1-c1cn2ccccc2n1` gave Wee1 stabilizer -4, HIF activator -2, KLF5 inhibitor -27, aSyn UTR inh 98* and Platelet DG rel 44.
Screening COc1cc(C(=O)COC(=O)c2cc([N+](=O)[O-])ccc2N2CCOCC2)ccc1OC(F)F returned HIF activator 0, aSyn UTR inh 4 and Platelet DG rel -5.
Cc1ccc(NC(=S)N=Nc2c(O)n(C)c3ccc(S(=O)(=O)N4CCOCC4)cc23)cc1C was read as Wee1 stabilizer 1, HIF activator 0, KLF5 inhibitor 8, aSyn UTR inh 77* and Platelet DG rel -2.
`C=CCn1c(SCc2ccccc2C#N)nnc1-c1cc(Br)ccc1O` gave Wee1 stabilizer 10*, HIF activator 0, KLF5 inhibitor 0, aSyn UTR inh 5 and Platelet DG rel -3.
Screening Cc1ccc(-n2c(SCC(=O)NCc3ccco3)nc3c(sc4ccccc43)c2=O)cc1 returned Wee1 stabilizer 0, HIF activator 1, KLF5 inhibitor -13, aSyn UTR inh 10 and Platelet DG rel 10.
Screening c1cnc2c(OCc3cn4cccnc4n3)cccc2c1 returned Wee1 stabilizer 2 and KLF5 inhibitor -55.
For Cc1noc(C)c1S(=O)(=O)N1CCCC1C(=O)O (centres undefined) the results were HIF activator 0, KLF5 inhibitor -29, aSyn UTR inh -21 and Platelet DG rel -2.
Screening CCC(=O)Nc1cccc(-c2cn3ccccc3n2)c1 returned Wee1 stabilizer 0, HIF activator 3, KLF5 inhibitor -57, aSyn UTR inh -89 and Platelet DG rel -4.
Screening CCCc1cc(=O)oc2cc(OC(C)C(=O)NC3CC(C)(C)NC(C)(C)C3)ccc12 (centres undefined) returned HIF activator 0, KLF5 inhibitor -15, aSyn UTR inh 17 and Platelet DG rel 8.
Screening CC(=O)Nc1cc(C(=O)O)ccc1S(=O)(=O)c1ccc(C)cc1 returned Wee1 stabilizer 9.2*, HIF activator -1, KLF5 inhibitor 9, aSyn UTR inh 1 and Platelet DG rel -8.
Screening CCn1ncc(C2=NOC(C(=O)Nc3ccc4c(c3)OCO4)C2)c1C (centres undefined) returned Wee1 stabilizer 3, HIF activator 110*, KLF5 inhibitor -14, aSyn UTR inh -13 and Platelet DG rel 3.
`Cc1cc(C(=O)N/N=C/c2cccc([N+](=O)[O-])c2O)n[nH]1` gave Wee1 stabilizer 0, HIF activator 0, KLF5 inhibitor -15, aSyn UTR inh -7 and Platelet DG rel 11.
Screening Cc1ccc2nc(Cl)c3nnnn3c2c1 returned Wee1 stabilizer -4, HIF activator 0, KLF5 inhibitor -5, aSyn UTR inh -25 and Platelet DG rel 0.
For Cc1ccc(NS(=O)(=O)c2ccc(-c3cnc(C4CC4)o3)cc2)cc1 the results were HIF activator 0, KLF5 inhibitor 30, aSyn UTR inh -35 and Platelet DG rel -6.
Screening O=C(c1cc([N+](=O)[O-])ccc1N1CCCCC1)N1CCc2ccccc21 returned Wee1 stabilizer 7, HIF activator 0, KLF5 inhibitor -7, aSyn UTR inh 81* and Platelet DG rel -10.
`N=C(N)SCc1cn2ccccc2n1` gave Wee1 stabilizer 8.8*, HIF activator 0, KLF5 inhibitor 10, aSyn UTR inh -7 and Platelet DG rel -3.
`Cc1csc(N/N=C/c2ccccn2)n1` gave Wee1 stabilizer 1, HIF activator -1, KLF5 inhibitor -57, aSyn UTR inh 69* and Platelet DG rel 43.
Screening COc1ccc(CNC(=O)c2ccc(=O)oc2)cc1OC returned Wee1 stabilizer 9.4*, HIF activator 0, KLF5 inhibitor 15, aSyn UTR inh -6 and Platelet DG rel 1.
CCC(C)NC(=O)c1cc2cc3ccc(OC)cc3nc2s1 (centres undefined) was read as Wee1 stabilizer 9.0*, HIF activator 3, KLF5 inhibitor -97, aSyn UTR inh -131 and Platelet DG rel 6.
Cc1ccc(N2CCN(C(=O)c3cc(-c4ccc(F)cc4)[nH]c3C)CC2C)cc1 (centres undefined) was read as HIF activator 1, KLF5 inhibitor -35, aSyn UTR inh 15 and Platelet DG rel 3.
Screening Cc1ccc(C(C)C)c(OCc2ccc(C(=O)N/N=C/c3ccc(O)c(O)c3)cc2)c1 returned Wee1 stabilizer 1, HIF activator -4, KLF5 inhibitor -28, aSyn UTR inh 31 and Platelet DG rel -6.
